Screening results (PubChem)
The list is not random: actives were taken first. Their share in the collection is about 0.84%.
PPARg SRC3 recr – agonists of human PPARgamma SRC-3 coactivator recruitment. activation, % at 8 µM. biochemical PPARgamma/SRC-3 coactivator recruitment assay. 200,000 tested, 0.26% active. P37231. AID 731; in the data active = activation above about 23%;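 note: 0% = DMSO and 100% = reference agonist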
SRC2 TRFRET art – TR-FRET artefact, counter-screen to PPARgamma/SRC-2 agonist assay. 200,000 tested, 0.4% active. TR-FRET ratio at 8 µM. AID 1049. hits give high values
PPARg SRC-2 ag – PPARgamma-driven SRC-2 recruitment agonism; P37231; PPARgamma LBD-SRC-2 recruitment, biochemical; activation, % at 8 µM; 200,000 tested, 0.34% active; AID 1032; in the data active = activation above about 22%;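 note: 0% = vehicle and 100% = reference agonist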
SRC3 TRFRET art – flags TR-FRET format artefacts in PPARgamma SRC-3 recruitment agonist screen; TR-FRET artefact counter-screen, PPARgamma/SRC-3 format; hits give high values; 99,000 tested, 0.39% active; TR-FRET ratio at 8 µM; AID 1048
SRC1 TRFRET art – counter-screen for PPARgamma SRC-1 recruitment agonists: TR-FRET artefact. TR-FRET ratio at 8 µM. 99,000 tested, 0.34% active. TR-FRET detection artefact counter-screen, emission ratio; hits give high values. AID 1051; in the data active = TR-FRET ratio above about 2300
PPARg SRC-1 ag – PPARgamma-driven SRC-1 recruitment agonism; PPARgamma-SRC-1 coactivator recruitment biochemical assay; P37231; AID 631; 200,000 tested, 0.41% active; activation, % at 8 µM; in the data active = activation above about 19%;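 note: 0% = DMSO and 100% = reference agonist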
PPARg SRC2 ag – human PPARgamma SRC-2 recruitment agonism, confirmation | activation, % at 8 µM | 790 tested, 52% active | biochemical SRC-2 recruitment by PPARgamma | shares compounds with PPARg SRC3 recr; in the data active = activation above about 22%;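 note: 0% = vehicle alone and 100% = reference agonist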
PPARg SRC1 conf – confirmation of agonists of SRC-1 recruitment by human PPARgamma; shares compounds with PPARg SRC3 recr; PPARgamma–SRC-1 coactivator recruitment biochemical assay; activation, % at 8 µM; 790 tested, 43% active; AID 1300; in the data active = activation above about 20%;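 note: 0% = vehicle wells and 100% = reference agonist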
PPARg SRC3 conf – human PPARgamma SRC-3 recruitment agonism, confirmation; AID 1301; biochemical PPARgamma-SRC-3 coactivator recruitment, agonist mode; activation, % at 8 µM; 790 tested, 29% active; shares compounds with PPARg SRC3 recr; in the data active = activation above about 24%;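 note: 0% = vehicle wells and 100% = reference agonist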
Target sequence (P37231 whole entry, looked up): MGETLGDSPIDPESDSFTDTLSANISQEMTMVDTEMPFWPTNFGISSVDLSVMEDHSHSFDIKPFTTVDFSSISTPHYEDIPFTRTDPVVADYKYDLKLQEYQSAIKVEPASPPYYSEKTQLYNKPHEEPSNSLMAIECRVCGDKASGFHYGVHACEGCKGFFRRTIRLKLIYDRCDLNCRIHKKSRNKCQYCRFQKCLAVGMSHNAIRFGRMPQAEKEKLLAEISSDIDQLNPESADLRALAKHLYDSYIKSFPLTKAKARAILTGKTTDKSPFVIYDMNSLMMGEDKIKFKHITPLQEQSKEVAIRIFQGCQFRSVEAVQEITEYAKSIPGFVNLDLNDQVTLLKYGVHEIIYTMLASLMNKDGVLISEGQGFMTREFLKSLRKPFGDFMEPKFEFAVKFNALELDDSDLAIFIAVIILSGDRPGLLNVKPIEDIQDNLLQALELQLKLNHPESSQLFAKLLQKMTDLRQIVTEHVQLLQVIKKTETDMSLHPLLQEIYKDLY
Target sequence (Q9Y6Q9 whole entry, looked up): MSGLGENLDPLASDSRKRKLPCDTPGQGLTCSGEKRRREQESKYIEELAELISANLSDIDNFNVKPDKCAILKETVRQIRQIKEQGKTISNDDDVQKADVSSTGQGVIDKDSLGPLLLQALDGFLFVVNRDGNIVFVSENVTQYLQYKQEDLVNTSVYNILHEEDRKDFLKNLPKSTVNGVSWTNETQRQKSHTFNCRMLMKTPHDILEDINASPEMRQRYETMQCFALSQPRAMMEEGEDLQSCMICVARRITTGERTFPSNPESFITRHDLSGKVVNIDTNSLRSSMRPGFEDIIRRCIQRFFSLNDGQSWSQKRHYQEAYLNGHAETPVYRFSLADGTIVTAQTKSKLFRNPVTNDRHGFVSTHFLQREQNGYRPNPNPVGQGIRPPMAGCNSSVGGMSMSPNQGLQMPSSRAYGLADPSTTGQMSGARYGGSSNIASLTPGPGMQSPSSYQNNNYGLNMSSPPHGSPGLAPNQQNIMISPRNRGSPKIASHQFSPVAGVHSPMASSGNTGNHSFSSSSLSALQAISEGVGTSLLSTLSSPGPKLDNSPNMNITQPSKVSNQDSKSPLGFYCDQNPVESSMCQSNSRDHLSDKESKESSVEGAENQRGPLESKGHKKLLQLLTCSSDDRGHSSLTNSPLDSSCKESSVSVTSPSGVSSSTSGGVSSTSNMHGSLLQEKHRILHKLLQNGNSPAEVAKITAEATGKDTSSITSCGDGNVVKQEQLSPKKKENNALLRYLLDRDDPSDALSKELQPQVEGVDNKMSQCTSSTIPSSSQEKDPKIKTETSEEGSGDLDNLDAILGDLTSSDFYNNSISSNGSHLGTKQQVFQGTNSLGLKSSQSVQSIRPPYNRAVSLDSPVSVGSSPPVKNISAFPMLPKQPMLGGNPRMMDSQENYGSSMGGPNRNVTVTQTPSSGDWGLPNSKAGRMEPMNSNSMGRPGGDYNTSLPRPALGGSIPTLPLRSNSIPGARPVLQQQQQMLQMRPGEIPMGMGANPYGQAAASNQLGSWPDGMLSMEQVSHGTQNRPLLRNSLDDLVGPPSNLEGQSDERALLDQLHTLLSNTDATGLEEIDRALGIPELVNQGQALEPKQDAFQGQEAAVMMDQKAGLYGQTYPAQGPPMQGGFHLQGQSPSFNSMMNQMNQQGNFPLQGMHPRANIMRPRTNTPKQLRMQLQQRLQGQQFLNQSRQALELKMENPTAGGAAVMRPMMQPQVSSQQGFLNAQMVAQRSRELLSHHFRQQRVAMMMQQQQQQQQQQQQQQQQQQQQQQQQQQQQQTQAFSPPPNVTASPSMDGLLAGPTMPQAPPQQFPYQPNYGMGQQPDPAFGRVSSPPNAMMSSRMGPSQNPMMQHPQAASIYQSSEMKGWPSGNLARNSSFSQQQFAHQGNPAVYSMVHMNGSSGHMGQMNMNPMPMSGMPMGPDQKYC
Numbers without * were called inactive. Cut-off read from the data, not from the text of the source, unless noted: active = TR-FRET ratio above about 2000; inactive = the rest.

How did Cn1c(N)c(C(=O)COC(=O)[C@@H]2CCCN2S(=O)(=O)c2ccc(Cl)cc2)c(=O)n(C)c1=O do in these assays?
PPARg SRC3 recr: -4.2; SRC2 TRFRET art: 1371; PPARg SRC-2 ag: 1.8; SRC3 TRFRET art: 1705; SRC1 TRFRET art: 1620; PPARg SRC-1 ag: -2.7

How did CS(=O)(=O)c1ccccc1-c1nnc(-c2ccc(Cl)cc2)o1 do in these assays?
PPARg SRC3 recr: 1.5; SRC2 TRFRET art: 1576; PPARg SRC-2 ag: -2.8; SRC3 TRFRET art: 1694; SRC1 TRFRET art: 1928; PPARg SRC-1 ag: 0.7

How did COc1ccc(O)c(C(=O)c2cc(C#N)c(=O)n(Cc3ccccc3)c2)c1 do in these assays?
PPARg SRC3 recr: 5.5; SRC2 TRFRET art: 1613; PPARg SRC-2 ag: 1.6; SRC3 TRFRET art: 1633; SRC1 TRFRET art: 1656; PPARg SRC-1 ag: 11.1

Results for CCCCc1cc(=O)oc2cc(O)cc(O)c12 ?
PPARg SRC3 recr: 13.5; SRC2 TRFRET art: 2054*; PPARg SRC-2 ag: 19.9; SRC3 TRFRET art: 2006; SRC1 TRFRET art: 2687*; PPARg SRC-1 ag: 27.8*; PPARg SRC2 ag: 12.9; PPARg SRC1 conf: 8.8; PPARg SRC3 conf: 11.1

Results for O=C(Nc1ccc2oc(-c3ccc(F)cc3)nc2c1)c1ccccc1F ?
PPARg SRC3 recr: 20.6; SRC2 TRFRET art: 2348*; PPARg SRC-2 ag: 27.8*; PPARg SRC-1 ag: 25.3*; PPARg SRC2 ag: 13.7; PPARg SRC1 conf: 12.0; PPARg SRC3 conf: 6.2

Results for N#Cc1cc(C(=O)c2cc(Br)ccc2O)cn(Cc2ccccc2)c1=O ?
PPARg SRC3 recr: 7.6; SRC2 TRFRET art: 1955; PPARg SRC-2 ag: 14.0; SRC3 TRFRET art: 1805; SRC1 TRFRET art: 2306; PPARg SRC-1 ag: 31.3*; PPARg SRC2 ag: 27.3*; PPARg SRC1 conf: 23.1*; PPARg SRC3 conf: 17.7

How did N#CC(=C1N=c2ccccc2=N1)c1c(O)[nH]c2ccccc12 do in these assays?
PPARg SRC3 recr: -0.2; SRC2 TRFRET art: 1518; PPARg SRC-2 ag: 3.9; PPARg SRC-1 ag: 0.1

What do the screens show for `Cc1ccc(S(=O)(=O)N(c2nc(NC(C)C)nc(NC(C)C)n2)n2cnnc2)cc1`?
PPARg SRC3 recr: 0.7; SRC2 TRFRET art: 1703; PPARg SRC-2 ag: 23.7*; SRC3 TRFRET art: 1525; SRC1 TRFRET art: 1915; PPARg SRC-1 ag: 9.8; PPARg SRC2 ag: 5.9; PPARg SRC1 conf: 3.6; PPARg SRC3 conf: 2.1

Results for Cn1c(=O)c2c(nc(SCC(=O)c3ccccc3F)n2C)n(C)c1=O ?
PPARg SRC3 recr: -4.4; SRC2 TRFRET art: 1602; PPARg SRC-2 ag: 2.1; SRC3 TRFRET art: 1633; SRC1 TRFRET art: 1688; PPARg SRC-1 ag: -1.7

Results for O=C1c2cccc3cccc(c23)C(=O)N1CCCN1CCN(c2ccc(F)cc2)CC1 ?
PPARg SRC3 recr: 1.1; SRC2 TRFRET art: 1560; PPARg SRC-2 ag: 12.9; SRC3 TRFRET art: 1613; SRC1 TRFRET art: 2105; PPARg SRC-1 ag: 5.7

Results for O=C(CNC(=O)c1ccc(Cl)cc1)OCC(=O)N1CCCC1 ?
PPARg SRC3 recr: 0.4; SRC2 TRFRET art: 1593; PPARg SRC-2 ag: 4.1; SRC3 TRFRET art: 1397; SRC1 TRFRET art: 1815; PPARg SRC-1 ag: 1.8

What do the screens show for `O=C(Nc1ccc2nc(-c3cccs3)[nH]c2c1)c1cccs1`?
PPARg SRC3 recr: 0.8; SRC2 TRFRET art: 1449; PPARg SRC-2 ag: -0.9; PPARg SRC-1 ag: -2.1

Results for O=c1c2c(-c3cccs3)csc2ncn1-c1ccccc1 ?
PPARg SRC3 recr: 1.9; SRC2 TRFRET art: 1481; PPARg SRC-2 ag: -0.2; PPARg SRC-1 ag: -2.4

How did COc1ccc2cc3[n+](cc2c1OC)CCc1cc2c(cc1-3)OCO2 do in these assays?
PPARg SRC3 recr: -1.8; SRC2 TRFRET art: 1423; PPARg SRC-2 ag: 24.7*; SRC3 TRFRET art: 1328; SRC1 TRFRET art: 1819; PPARg SRC-1 ag: 12.9; PPARg SRC2 ag: 7.2; PPARg SRC1 conf: 7.0; PPARg SRC3 conf: 4.8

How did CCOC(=O)c1sc(=NC(=O)c2cccs2)n(C)c1C do in these assays?
PPARg SRC3 recr: -0.6; SRC2 TRFRET art: 1596; PPARg SRC-2 ag: 10.4; SRC3 TRFRET art: 1752; SRC1 TRFRET art: 1624; PPARg SRC-1 ag: 2.5

Results for CC(C)Cn1[nH]c2c3c(ccc2c1=O)C(=O)c1ccccc1C3=O ?
PPARg SRC3 recr: 26.0*; SRC2 TRFRET art: 1610; PPARg SRC-2 ag: 20.0; PPARg SRC-1 ag: 15.3; PPARg SRC2 ag: 5.0; PPARg SRC1 conf: 4.2; PPARg SRC3 conf: 4.7

Results for COc1ccc(CNCC(O)COc2cccc3c2OC(C)(C)C3)cc1 (stereo not drawn) ?
PPARg SRC3 recr: -0.4; SRC2 TRFRET art: 1747; PPARg SRC-2 ag: -2.4; SRC3 TRFRET art: 1636; SRC1 TRFRET art: 1811; PPARg SRC-1 ag: 8.3

What do the screens show for `CCOC(=O)c1sc(=S)n(-c2ccccc2Cl)c1SC`?
PPARg SRC3 recr: 30.7*; SRC2 TRFRET art: 1889; PPARg SRC-2 ag: 30.8*; PPARg SRC-1 ag: 29.5*; PPARg SRC2 ag: 40.4*; PPARg SRC1 conf: 35.9*; PPARg SRC3 conf: 28.7*

What do the screens show for `O=C(CCC(=O)Nc1ccccc1)NNC(=O)c1ccccc1Cl`?
PPARg SRC3 recr: -2.9; SRC2 TRFRET art: 1835; PPARg SRC-2 ag: 9.9; SRC3 TRFRET art: 1687; SRC1 TRFRET art: 1789; PPARg SRC-1 ag: -2.2

What do the screens show for `O=C(O)[C@H]1CCCC[C@H]1C(=O)Nc1ccc(Nc2ccccc2)cc1`?
PPARg SRC3 recr: 23.9; SRC2 TRFRET art: 1526; PPARg SRC-2 ag: 27.4*; PPARg SRC-1 ag: 7.3; PPARg SRC2 ag: 11.1; PPARg SRC1 conf: 6.3; PPARg SRC3 conf: 7.2

Results for O=c1[nH]c(S)nc2sc3c(c12)CCCC3 ?
PPARg SRC3 recr: 13.4; SRC2 TRFRET art: 2002*; PPARg SRC-2 ag: 29.2*; SRC3 TRFRET art: 2183*; SRC1 TRFRET art: 2564*; PPARg SRC-1 ag: 22.6*; PPARg SRC2 ag: 17.5; PPARg SRC1 conf: 11.0; PPARg SRC3 conf: 11.8

What do the screens show for `O=C(/C=C/c1ccccc1[N+](=O)[O-])NC1CCCC1`?
PPARg SRC3 recr: 7.4; SRC2 TRFRET art: 1606; PPARg SRC-2 ag: 14.7; SRC3 TRFRET art: 1588; SRC1 TRFRET art: 1895; PPARg SRC-1 ag: 5.9

How did CC(=O)c1sc(N2CCOCC2)nc1-c1ccccc1 do in these assays?
PPARg SRC3 recr: 26.9*; SRC2 TRFRET art: 2097*; PPARg SRC-2 ag: 16.8; SRC3 TRFRET art: 2416*; SRC1 TRFRET art: 2416*; PPARg SRC-1 ag: 33.3*; PPARg SRC2 ag: 36.5*; PPARg SRC1 conf: 27.8*; PPARg SRC3 conf: 23.6

What do the screens show for `C=CCn1c(NC(=O)c2ccc(Br)o2)c(S(=O)(=O)c2ccccc2)c2nc3ccccc3nc21`?
PPARg SRC3 recr: 26.9*; SRC2 TRFRET art: 1627; PPARg SRC-2 ag: 6.3; PPARg SRC-1 ag: 34.1*; PPARg SRC2 ag: 8.0; PPARg SRC1 conf: 5.8; PPARg SRC3 conf: 4.5
